From PMC8384837, “Expanding the binding specificity for RNA recognition by a PUF domain” come the findings set out here.

Assay in all cases: yeast three-hybrid, YBZ-1, SC-Leu-His + 0.5 mM 3-AT, 4 days
Details in all cases: tags: N-Gal4 AD-HA kept; label: inside an RPR1-promoter hybrid RNA with tandem MS2 sites; ssRNA

The target in experiment [1] is PUM1 PUF domain R8-RRH (Homo sapiens, UniProt Q14671 828-1176, N1122R;Y1123R;Q1126H). The gist of the method: (§1)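 Pumilio-1 PUF domain libraries, randomized at the three base-contacting residues of each repeat, were co-expressed with matching RNA elements from a centromeric plasmid in strain YBZ-1, which carries a LexA–MS2 coat fusion and a HIS3 reporter. Transformants grew for four days on SC-Leu (input) or on SC-Leu-His + 0.5 mM 3-AT (selection), and the repeat regions were PCR-amplified and Illumina-sequenced. The interaction score is the log change in variant frequency from input to selection. That logarithm is base 2, with a pseudocount of 1 where a variant was absent.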

In experiment [2] the target is PUM1 PUF domain R3-PYY (Homo sapiens, UniProt Q14671 828-1176, C935P;R936Y;Q939Y). The gist of the method: as §1
Experiment [3] concerns the target PUM1 PUF domain R3-GRW (Homo sapiens, UniProt Q14671 828-1176, C935G;Q939W). The method, boiled down: as §1
For experiment [4], the target named is PUM1 PUF domain R5-QSR (Homo sapiens, UniProt Q14671 828-1176, C1007Q;R1008S;Q1011R). The gist of the method:
as §1

For experiment [5], the target named is PUM1 PUF domain R5-TRM (Homo sapiens, UniProt Q14671 828-1176, C1007T;Q1011M). The gist of the method: as §1
Experiment [6] addresses PUM1 PUF domain R8-PFH (Homo sapiens, UniProt Q14671 828-1176, N1122P;Y1123F;Q1126H). The method, boiled down: as §1
Experiment [7] deals with PUM1 PUF domain R5-PMK (Homo sapiens, UniProt Q14671 828-1176, C1007P;R1008M;Q1011K). The gist of the method: as §1
Experiment [8] has as its target PUM1 PUF domain R2-RHE (Homo sapiens, UniProt Q14671 828-1176, N899R;Y900H;Q903E). The method, boiled down: as §1
Experiment [9] has as its target PUM1 PUF domain R4-VNS (Homo sapiens, UniProt Q14671 828-1176, N971V;H972N;Q975S). The method, boiled down:
as §1

Experiment [10] addresses PUM1 PUF domain R5-RMT (Homo sapiens, UniProt Q14671 828-1176, C1007R;R1008M;Q1011T). The method, boiled down: as §1

Sequence of PUM1 PUF domain R3-GRW (Q14671 828-1176 C935G/Q939W): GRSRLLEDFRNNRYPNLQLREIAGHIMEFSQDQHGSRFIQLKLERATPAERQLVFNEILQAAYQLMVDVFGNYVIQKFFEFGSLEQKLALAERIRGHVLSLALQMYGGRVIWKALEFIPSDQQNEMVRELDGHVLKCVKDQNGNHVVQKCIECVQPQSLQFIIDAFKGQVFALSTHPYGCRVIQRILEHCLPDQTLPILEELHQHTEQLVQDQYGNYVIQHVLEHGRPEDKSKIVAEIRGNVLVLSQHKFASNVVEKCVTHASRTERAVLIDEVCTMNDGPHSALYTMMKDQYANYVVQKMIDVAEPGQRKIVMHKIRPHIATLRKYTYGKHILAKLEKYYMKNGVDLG
Sequence of PUM1 PUF domain R5-QSR (Q14671 828-1176 C1007Q/R1008S/Q1011R): as the sequence (Q14671 828-1176 C935G/Q939W) above, with G108C, W112Q, C180Q, R181S, Q184R counted along it
Sequence of PUM1 PUF domain R8-RRH (Q14671 828-1176 N1122R/Y1123R/Q1126H): as the sequence (Q14671 828-1176 C935G/Q939W) above, with G108C, W112Q, N295R, Y296R, Q299H counted along it
Sequence of PUM1 PUF domain R4-VNS (Q14671 828-1176 N971V/H972N/Q975S): as the sequence (Q14671 828-1176 C935G/Q939W) above, with G108C, W112Q, N144V, H145N, Q148S counted along it
Sequence of PUM1 PUF domain R8-PFH (Q14671 828-1176 N1122P/Y1123F/Q1126H): as the sequence (Q14671 828-1176 C935G/Q939W) above, with G108C, W112Q, N295P, Y296F, Q299H counted along it
Sequence of PUM1 PUF domain R5-PMK (Q14671 828-1176 C1007P/R1008M/Q1011K): as the sequence (Q14671 828-1176 C935G/Q939W) above, with G108C, W112Q, C180P, R181M, Q184K counted along it
Sequence of PUM1 PUF domain R5-TRM (Q14671 828-1176 C1007T/Q1011M): as the sequence (Q14671 828-1176 C935G/Q939W) above, with G108C, W112Q, C180T, Q184M counted along it
Sequence of PUM1 PUF domain R3-PYY (Q14671 828-1176 C935P/R936Y/Q939Y): as the sequence (Q14671 828-1176 C935G/Q939W) above, with G108P, R109Y, W112Y counted along it
Sequence of PUM1 PUF domain R5-RMT (Q14671 828-1176 C1007R/R1008M/Q1011T): as the sequence (Q14671 828-1176 C935G/Q939W) above, with G108C, W112Q, C180R, R181M, Q184T counted along it
Sequence of PUM1 PUF domain R2-RHE (Q14671 828-1176 N899R/Y900H/Q903E): as the sequence (Q14671 828-1176 C935G/Q939W) above, with N72R, Y73H, Q76E, G108C, W112Q counted along it

As to “GGCUAGAACUAGUGGAUCCCCCGGCGCCCGGCGGCUCGAGCCCGGGUAAGUGUAAAUAGUCUGCAUGCCGCCGGGCGCCAUGCCUGCAGGUCGACUCUAGAAAACAUG”, the binding signal in [1] is 0.67 log2 enrichment (interaction score); in experiment [2], 6.39 log2 enrichment (interaction score); in [3], 4.33 log2 enrichment (interaction score); in experiment [4] it was 1.54 log2 enrichment (interaction score); in experiment [5] it was 2.74 log2 enrichment (interaction score).

With “GGCUAGAACUAGUGGAUCCCCCGGCGCCCGGCGGCUCGAGCCCGGGUAAGCGUAAAUAGUCUGCAUGCCGCCGGGCGCCAUGCCUGCAGGUCGACUCUAGAAAACAUG”, the binding signal was 2.98 log2 enrichment (interaction score) in experiment [6] and 2.65 log2 enrichment (interaction score) in [1].

For “GGCUAGAACUAGUGGAUCCCCCGGCGCCCGGCGGCUCGAGCCCGGGUAAGUGUUAAUAGUCUGCAUGCCGCCGGGCGCCAUGCCUGCAGGUCGACUCUAGAAAACAUG”, the binding signal in [7] was 2.73 log2 enrichment (interaction score).

Regarding “GGCUAGAACUAGUGGAUCCCCCGGCGCCCGGCGGCUCGAGCCCGGGUAAGUGUAAUUAGUCUGCAUGCCGCCGGGCGCCAUGCCUGCAGGUCGACUCUAGAAAACAUG”, the binding signal in experiment [3] was 0.31 log2 enrichment (interaction score).

As for “GGCUAGAACUAGUGGAUCCCCCGGCGCCCGGCGGCUCGAGCCCGGGUAAGUGUAAAGAGUCUGCAUGCCGCCGGGCGCCAUGCCUGCAGGUCGACUCUAGAAAACAUG”, the binding signal in experiment [8] is 3.71 log2 enrichment (interaction score).

Turning to “GGCUAGAACUAGUGGAUCCCCCGGCGCCCGGCGGCUCGAGCCCGGGUAAGUGUAUAUAGUCUGCAUGCCGCCGGGCGCCAUGCCUGCAGGUCGACUCUAGAAAACAUG”, the binding signal in experiment [9] is 2.92 log2 enrichment (interaction score).

“GGCUAGAACUAGUGGAUCCCCCGGCGCCCGGCGGCUCGAGCCCGGGUAAGUGUCAAUAGUCUGCAUGCCGCCGGGCGCCAUGCCUGCAGGUCGACUCUAGAAAACAUG”: the binding signal in [10] is 3.58 log2 enrichment (interaction score); in [4], 4.21 log2 enrichment (interaction score).

For “GGCUAGAACUAGUGGAUCCCCCGGCGCCCGGCGGCUCGAGCCCGGGUAAGUGUACAUAGUCUGCAUGCCGCCGGGCGCCAUGCCUGCAGGUCGACUCUAGAAAACAUG”, the binding signal in [9] is 1.91 log2 enrichment (interaction score).
